From PubChem BioAssay (NCATS) come the findings set out here.

A short description of experiment [1]: Viability qHTS for spleen associated tyrosine kinase inhibitor (SYKi) naive MV4-11 cells (AID 1963823). Further: nearly all actives have a fitted effect of over 40% in size. The following applies: MV4-11 AML viability, CellTiter-Glo luminescence, 72 h; series mostly up to 45 µM. In outline: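 Seeding of 500 SYKi-naive MV4-11 cells per well onto pre-dispensed compounds preceded a 72 hr incubation at 37 C. Luminescent CellTiter-Glo signal, read after 10 min at room temperature, reflected viable cells.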
For orientation: In qHTS, concentration-response curves come from the screen itself.

Experiment [2] can be described thus: Viability qHTS for spleen associated tyrosine kinase inhibitor (SYKi) drug resistant MV4-11 cells (AID 1963824). Further: nearly all actives have a fitted effect of over 35% in size. To be noted: SYKi-resistant MV4-11 viability, CellTiter-Glo, 72 h; series mostly up to 45 µM. In outline: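 SYK inhibitor-resistant MV4-11 AML cells, 500 per well, added to predispensed compounds and incubated 72 hr at 37 C, 5% CO2. Viability measured by CellTiter-Glo luminescence after 10 min at room temperature.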

Experiment [3] is described as follows: Cellular viability qHTS for adrenocortical cancer (ACC) cell line SW-13 (AID 1963989). Further: nearly all actives have a fitted effect of over 65% in size.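 On activity (max response): cells grown in serum-free medium with ITS supplement; on the % scale 0 is the no-effect control and ±100 the full control effect.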 To be noted: SW-13 ACC cells viability, CellTiter-Glo, 48 h; activity (max response): stronger effect = lower value. In outline: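 IC50 and maximal-response values come from four-parameter logistic fits of titration data. SW-13 cells in serum-free medium received compounds (up to 46 uM final) for 48 h before CellTiter-Glo luminescence.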

Experiment [4] is described as follows: Cellular viability qHTS for adrenocortical cancer (ACC) cell line NCI-H295R (AID 1963990). Further: nearly all actives have a fitted effect of over 60% in size.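 On activity change, negative = viability loss: 0% = DMSO only wells and -100% = full killing with cytotoxic reference compound.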 To be noted: CellTiter-Glo ATP luminescence, 48 h; series mostly up to 46.1 µM. In outline: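 Adrenocortical carcinoma cells, suspended at 300 000 cells/mL in serum-free DMEM plus ITS, rested overnight before pin transfer of compound. After two days' incubation, ATP-dependent luminescence was recorded and curve-fitted.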

Where “and” joins values, the source holds several entries; their conditions need not be identical. Identical values can stand only once. Records with an inconclusive call do not appear. A structure can be active in one record and inactive in another. Calls of active or inactive are those of the source. The call rests on the fitted dose curve; in most records, active means well fitted curve in the direction sought with a large enough effect; inconclusive means small, poorly fitted or top-dose-only effect, or another doubt; inactive means no such curve, though single readings can be large; an effect the other way counts as inactive or inconclusive.
Potency means the concentration at half of the fitted maximal effect.

In the case of `C#C[C@]1(O)CC[C@H]2[C@@H]3[C@H](C)CC4=C(CCC(=O)C4)[C@H]3CC[C@@]21C`, the Potency result in experiment [1] and in experiment [4] was “inactive” each time. In addition, in experiment [2], the Potency was 18.6 µM (active). Moreover, in experiment [3], the activity (max response) was -17.1% (inactive).
Take `O=C([O-])C[O-].[Pt+2]`: the Potency result in experiment [1], in experiment [2] and in experiment [4] was “inactive” in each case. Moreover, in experiment [3], the activity (max response) is -1.3% (inactive).
In the case of `COc1cc(F)ccc1-c1ncnc(Nc2cccc(CS(C)(=N)=O)c2)n1` (stereo not drawn), the Potency was 1.16 µM (active) in experiment [1], 1.16 µM (active) in experiment [2], 6310 nM (active) in experiment [3] and 7080 nM (active) in experiment [4].
With `CCC[C@@H]1C[C@@H](C(=O)N[C@@H]([C@H]2O[C@H](SC)[C@H](O)[C@@H](O)[C@H]2O)[C@H](C)Cl)N(C)C1`, the Potency entry in experiment [1], in experiment [2] and in experiment [4] was “inactive” throughout. Further, in experiment [3], the activity (max response) was 5.6% (inactive).
With `CC(=O)OCC(=O)[C@@]12OC(C)(C)O[C@@H]1C[C@H]1[C@@H]3C[C@H](F)C4=CC(=O)C=C[C@]4(C)[C@@]3(F)[C@@H](O)C[C@@]12C`, in experiment [1], the Potency result is “inactive and 93.4 nM (active)”. Moreover, the Potency result in experiment [2] and in experiment [4] was “inactive” each time. In experiment [3], the activity (max response) is 10.5% (inactive) and 8.23% (inactive).
As to `C#CC[C@H](c1nc2cc(Cl)ccc2c(=O)n1Nc1ccccc1)N(CCCN)C(=O)c1cccc(Cl)c1F`, the Potency in experiment [1] is 0.164 µM (active); in experiment [2], 0.206 µM (active); in experiment [3], 251 nM (active); in experiment [4] it was 3550 nM (active).
With `CN[C@H](CC(C)C)C(=O)N[C@H]1C(=O)N[C@@H](CC(N)=O)C(=O)N[C@H]2C(=O)N[C@H]3C(=O)N[C@H](C(=O)N[C@H](C(=O)O)c4cc(O)cc(O)c4-c4cc3ccc4O)[C@H](O)c3ccc(c(Cl)c3)Oc3cc2cc(c3O[C@@H]2O[C@H](CO)[C@@H](O)[C@H](O)[C@H]2O[C@H]2C[C@](C)(N)[C@H](O)[C@H](C)O2)Oc2ccc(cc2Cl)[C@H]1O`, the Potency entry in experiment [1], in experiment [2] and in experiment [4] was “inactive” in each case. Besides, the activity (max response) in experiment [3] was -12.5% (inactive).
For `O=S1(=O)OC(c2ccc(O)cc2)(c2ccc(O)cc2)c2ccccc21`, the Potency result in experiment [1], in experiment [2] and in experiment [4] was “inactive” each time. Moreover, the activity (max response) in experiment [3] was -5.64% (inactive).
Regarding `CC(=O)Oc1cccc(O)c1`, the Potency result in experiment [1], in experiment [2] and in experiment [4] was “inactive” throughout. In addition, the activity (max response) in experiment [3] was 7.39% (inactive).
For `NCC[C@H](O)C(=O)N[C@@H]1C[C@H](N)[C@@H](O[C@H]2O[C@H](CN)[C@@H](O)[C@H](O)[C@@H]2O)[C@H](O)[C@@H]1O[C@H]1O[C@H](CO)[C@@H](O)[C@H](N)[C@@H]1O`, the viability (% of control) in experiment [1] is 113% [at 0.588 µM] (inactive). For the same compound, the viability, % of control in experiment [2] was 95% [at 0.588 µM] (inactive). In experiment [3], the activity (max response) is 11.7% (inactive). Also, the activity change, negative = viability loss in experiment [4] was 7.11% [at 0.587 µM] (inactive).
On to `Cc1c(C(=O)NCCO)[n+](=O)c2ccccc2n1[O-]`, for which the Potency entry in experiment [1], in experiment [2] and in experiment [4] was “inactive” each time. Besides, the activity (max response) in experiment [3] was 7.59% (inactive).
Take `Cc1[nH]nc2ncc(C(=O)N3CCC[C@H]3c3ccc(Cl)cc3)cc12`: the Potency in experiment [1] is 5.25 µM (active); in experiment [2] it was 2.95 µM (active). Also, in experiment [3], the activity (max response) was -6.61% (inactive). For the same compound, the Potency result in experiment [4] was “inactive”.
In the case of `FC(F)(F)c1ccc(Nc2nc(-c3c(C(F)(F)F)nc4ccccn34)cs2)cc1`, the Potency in experiment [1] is 0.184 µM (active); in experiment [2], 0.13 µM (active); in experiment [3], 282 nM (active); in experiment [4], 316 nM (active).
As to `CC(C)=CCC/C(C)=C/CO`, the Potency entry in experiment [1], in experiment [2] and in experiment [4] was “inactive” in each case. In experiment [3], the activity (max response) was 10% (inactive).
Regarding `NC(=S)N/N=C/c1cccnc1`, the Potency entry in experiment [1], in experiment [2] and in experiment [4] was “inactive” in each case. Also, the activity (max response) in experiment [3] is -1.7% (inactive).
On to `CN1C(C)(C)CCCC1(C)C`, for which the Potency entry in experiment [1], in experiment [2] and in experiment [4] was “inactive” in each case. Further, the activity (max response) in experiment [3] was -4.6% (inactive).
On to `NCCCC[C@H](N[C@@H](CCc1ccccc1)C(=O)O)C(=O)N1CCC[C@H]1C(=O)O`, for which the Potency result in experiment [1], in experiment [2] and in experiment [4] was “inactive” in each case. The activity (max response) in experiment [3] was 4.67% (inactive).
Consider `Cc1[nH]c2ccccc2c1CCNCc1ccc(/C=C/C(=O)NO)cc1`, for which the Potency was 0.0295 µM (active) in experiment [1], 0.0263 µM (active) in experiment [2], 251 nM (active) in experiment [3] and 112 nM (active) in experiment [4].
`COC(=O)/C=C/C(=O)N(O)CCCCNCc1ccc(COC(=O)Nc2cccc3ccccc23)cc1`: the Potency is 7.31 µM (active) in experiment [1] and 6.51 µM (active) in experiment [2]. The activity (max response) in experiment [3] is -10.5% (inactive). Besides, in experiment [4], the Potency result is “inactive”.
For `C/C=C/c1ccc(OC)cc1`, in that order: “inactive”, “inactive”, 7.49% (inactive) and “inactive”.
`COc1cc(N2CCC(N3CCN(C)CC3)CC2)ccc1Nc1ncc(Cl)c(Nc2ccccc2S(=O)(=O)C(C)C)n1`: the Potency in experiment [1] was 92 nM (active) and 148 nM (active); in experiment [2], 116 nM (active) and 209 nM (active); in experiment [3], 5010 nM (active); in experiment [4], 1120 nM (active).
For the compound `O=C(c1ccccc1)c1ccccc1`, the Potency entry in experiment [1], in experiment [2] and in experiment [4] was “inactive” each time. In addition, the activity (max response) in experiment [3] was 13.9% (inactive).
